Screens deposited in PubChem BioAssay by National Center for Advancing Translational Sciences (NCATS).
PTHR1 agonist – qHTS for PTHR1 Agonists: Primary Screen; Parathyroid hormone/parathyroid hormone-related peptide receptor (Homo sapiens), Q03431; hit rate 0.075% among 410,000; Potency, µM (top dose mostly 115 µM), for inactives: top-dose activation, actives largely listed as activators; HEK293 GP2 PTHR1 cells, GloSensor cAMP luminescence, 1 h; AID 743266, 2014; note: potency is the fitted concentration of half-maximal effect; nearly all actives have a fitted effect of over 55% in size
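HEK-293-derived GP2 cells expressing PTHR1 and a GloSensor cAMP reporter, 3,000/well, plated overnight, given luciferin plus IBMX (each 0.5 mM as added) for 1 h at 37 °C, then compound for 1 h at 37 °C. Luminescence was read after 15 min at room temperature.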
NPSR antag – qHTS Assay for Antagonists of the Neuropeptide S Receptor: cAMP Signal Transduction; Potency, µM (titrated, usually from 38.3 µM), for the others: at the top dose activity change, negative = inhibition, hits mostly inhibitors; CHO-NPSR cells, cAMP TR-FRET, antagonist mode; hit rate 1% among 220,000; AID 1461, 2008; Q6W5P4; note: potency is the fitted concentration of half-maximal effect; % is set by controls: 0 for no effect and ±100 for the full control effect; nearly all actives have a fitted effect of over 50% in size
Target sequence (Q6W5P4 whole entry, looked up): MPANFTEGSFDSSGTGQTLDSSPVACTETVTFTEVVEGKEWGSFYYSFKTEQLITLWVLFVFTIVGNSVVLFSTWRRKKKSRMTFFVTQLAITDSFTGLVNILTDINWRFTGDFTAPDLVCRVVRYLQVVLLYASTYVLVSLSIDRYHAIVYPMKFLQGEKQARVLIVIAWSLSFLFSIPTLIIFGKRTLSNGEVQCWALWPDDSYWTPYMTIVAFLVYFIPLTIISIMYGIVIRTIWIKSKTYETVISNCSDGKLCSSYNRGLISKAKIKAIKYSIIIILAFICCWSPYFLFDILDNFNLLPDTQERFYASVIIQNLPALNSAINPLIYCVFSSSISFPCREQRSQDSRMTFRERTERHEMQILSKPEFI
RXFP1 ag – qHTS Assay for Agonists of the Relaxin Receptor RXFP1; hit rate 0.3% among 370,000; HEK293T-RXFP1 cAMP TR-FRET, 30 min; response scale: percent of porcine relaxin response, buffer zero; Potency, µM (top dose mostly 57.5 µM), for the others: top-dose activation, usual class: activators; Relaxin receptor 1 (Homo sapiens), Q9HBX9; note: potency is the fitted concentration of half-maximal effect; % is set by controls: 0 for no effect and ±100 for the full control effect; nearly all actives have a fitted effect of over 60% in size
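HEK293T cells stably expressing RXFP1 were pretreated with the PDE4 inhibitor Ro 20174, exposed to compounds for 30 min at 37C, lysed, and cAMP was read by TR-FRET. Data normalized to buffer (basal) and 29 nM porcine relaxin (100%).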
TSHR antag – Antagonists of the Thyroid Stimulating Hormone Receptor: HTS campaign; TSHR-expressing cells, TSH-stimulated cAMP HTRF, 2 h; hits give low values; activity change, negative = inhibition, % at 11.5 µM; hit rate 0.2% among 330,000;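 active = activity change below a set negative limit, meaning inhibition stronger than a set level, cut at about -70% in these data; inconclusive = activity change between two set negative limits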; note: % is set by controls: 0 for no effect and ±100 for the full control effect
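Read-out is FRET at 665 nm (cryptate excitation 337 nm) from a cryptate-tagged anti-cAMP antibody, competed by cell cAMP against cAMP-d2. Compounds are tested on freshly harvested TSHR cells challenged with 4nM TSH (EC80) for 2 hours at 37 deg C.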
RXFP1 antag – qHTS Assay for Antagonists of the Relaxin Receptor RXFP1; Relaxin receptor 1 (Homo sapiens), Q9HBX9; HEK293-RXFP1, relaxin-stimulated cAMP HTRF, 30 min; hits give low values; activity change, negative = inhibition, % at 57.5 µM; hit rate 0.59% among 350,000; AID 1259400, 2018;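 active = activity change of -60% or lower, but not beyond a set lower limit; inconclusive = change between -60% and -40%, or beyond the set limit; inactive = change above -40%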; note: % is set by controls: 0 for no effect and ±100 for the full control effect
TCR activator – Activators of T cell receptors: qHTS campaign; primary human leukocytes, anti-CD3, IL-2 HTRF, 48 h; Potency, µM (doses to about 9.22 µM), for the others: at the highest dose activation of IL-2 secretion, hits mostly activators; 330,000 tested, under 10 active; note: % of control where 0% means no effect
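Using a-CD3 beads without co-stimulation, primary human leukocytes were exposed to compounds for 48 hr. An HTRF IL-2 kit measured the cytokine, with europium-to-d2 energy transfer producing emission at 665nm upon 320nm excitation.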
The depositor's hits bear a star; i = inactive; ? = inconclusive; . = no result shown; [ ] = remark or other dose. The sample as a whole holds a higher share of hits than the screen did. Unless noted, calls come from the whole dose curve; as a rule, active = well fitted curve in the direction sought with a large enough effect; inconclusive = small, poorly fitted or top-dose-only effect, or another doubt; inactive = no such curve, though single readings can be large; an effect the other way counts as inactive or inconclusive.

SMILES	PTHR1 agonist	NPSR antag	RXFP1 ag	TSHR antag	RXFP1 antag	TCR activator
O=S(Cc1ccc(Br)cc1)Cc1nnc(SCc2c(Cl)cccc2Cl)n1-c1ccccc1 (centres undefined)	i	10µM*	0.1%	-1.6	-4.5	0.9%
CCOC(=O)C1CCN(c2nc(-c3ccccc3)nc3c2oc2ccccc23)CC1	i	12.6µM*	-0.9%	-3.7	-9.8	-0.5%
COc1cc(/C=C2\SC(=O)N(CCN)C2=O)ccc1OS(=O)(=O)c1cc(C)ccc1C	i	?	-2.2%	0.7	-72.4*	-3.2%
COc1cccc(CNC(=O)c2cc(S(=O)(=O)N3CCOCC3)cn2C)c1	-13.0%	.	0.4%	11.8	-82.0*	-0.4%
CC(C)(C)CC(=O)Nc1nnc(C(F)(F)F)s1	-10.7%[57.5 µM]	4.7%[46.1 µM]	-0.5%	-15.1	5.0	-1.0%[46.1 µM]
CC(=O)c1ccc(NC(=O)Cn2ncc3c(C)n(Cc4ccc(F)cc4)c(C)c3c2=O)cc1	i	.	1.4%	.	-8.3	.
Cc1ccccc1NC(=O)c1cccc2c(=O)c3c([nH]c12)CCCC3	-2.9%	.	2.0%	.	-3.2	.
Cc1ccc(CCNC(=O)Cn2nc(-c3ccc(C)cc3)ccc2=O)cc1	10.6%	.	-3.6%	.	4.5	.
COc1c(C)c2c(c(O)c1C/C=C(\C)CCC(=O)OCCN1CCOCC1)C(=O)OC2	.	.	.	.	-4.8	.
CC(=O)NC(c1ccc2ccccc2c1)c1ccc2cccnc2c1O (centres undefined)	-63.2%	.	1.6%	8.2	-69.9*	5.4%
COc1ccc(/C=N/NC(=O)c2cccnc2)cc1COc1ccc([N+](=O)[O-])cc1	-19.6%	-3.5%	1.1%	-9.6	-85.3*	4.9%
Cc1ccc(CN2CC(C(=O)Nc3cc(C)ccn3)CC2=O)cc1 (centres undefined)	i	.	0.4%	14.3	-117.8*	0.3%
CCOc1cc(CNCCCN2CCOCC2)cc(Br)c1OCc1ccccc1Cl	-22.2%	?	3.2%	-5.1	-91.8*	0.7%
Cn1cc(S(=O)(=O)N2CCCC2)cc1C(=O)NCc1ccccc1Cl	-44.6%	.	4.6%	-10.0	-72.5*	8.8%
CC[C@@H](C(=O)[C@@H](C)[C@@H](O)[C@H](C)CCc1ccc(C)c(O)c1C(=O)O)[C@H]1O[C@](CC)([C@H]2CC[C@](O)(CC)[C@H](C)O2)C[C@@H]1C	-55.0%	.	3.0%	-84.2*	.	4.2%
O=C(C1CCCCC1)N1CC(=O)N2CCCc3ccccc3C2C1 (centres undefined)	.	.	.	.	-18.3	.
COc1ccc(-c2nc(NC(=O)c3ccc(OCC(=O)N4CCOCC4)c(OC)c3)sc2C)cc1	-31.9%	-8.6%	-0.8%	-0.8	-1.9	5.2%[46.1 µM]
Clc1cccc(-n2ncc3c(NCCCn4ccnc4)ncnc32)c1	i	.	4.3%	.	-9.2	.
Cc1ccc2c(c1)N(C(=O)c1ccc(F)cc1)C(C)(C)CC2(C)c1ccccc1 (centres undefined)	-15.2%	.	-0.1%	.	3.2	.
Cc1cccc(/C=C/C(=O)c2cc(Br)ccc(=O)c2O)c1	-14.1%[57.5 µM]	10µM*	-3.9%	-87.8*	-8.1	15.5%
CC1(C)COC(Cn2c3ccccc3c3ccccc32)O1 (centres undefined)	i	-43.7%	-2.0%	23.9	-65.2*	2.1%
COc1ccc(C2=CC(=O)N(Nc3ccccc3)C2=O)cc1	-30.6%	-9.6%	2.4%	-10.5	?	1.9%
CC(=O)Oc1ccc2c(c1)CC[C@@H]1[C@@H]2CC[C@]2(C)[C@@H](O)CC[C@@H]12	.	.	.	.	-21.7	.
O=c1[nH]nc(CNc2cccc(C(F)(F)F)c2)c2ccccc12	-63.3%	2.4%	-0.7%	-9.7	-1.6	7.7%
CN(C)c1ccc(-c2nc3ccccn3c2/N=C/c2ccc(Br)cc2)cc1	-6.2%	10µM*	2.8%	4.7	2.5	-1.0%[46.1 µM]
Cc1ccc(C)c(NC(=O)c2cc(S(=O)(=O)N3CCCCCC3)ccc2F)c1	-12.6%	.	1.6%	.	-11.6	.
CCCC(=O)N1CCN(c2ccc(NC(=O)c3ccc([N+](=O)[O-])o3)cc2)CC1	-21.7%	7.94µM*	-1.9%	-9.9	3.2	4.3%
